Source: PubChem BioAssay AID1457 (National Center for Advancing Translational Sciences (NCATS), 2008)
Hit rate of the full screen: of about 210,000 compounds, about 730 (0.35%) were called active. Inconclusive results (about 1%) are left out. The sample holds actives, similar compounds and a random draw of the others, so the mix is not that of the screen. Unmarked numbers belong to inactive results. The call rests on the fitted dose curve; in most records, active means well fitted inhibition curve with a large enough effect; inconclusive means small, poorly fitted or top-dose-only effect; inactive means no such curve, though single readings can be large or run the other way.

test: qHTS Assay for Identifying the Cell-Membrane Permeable IMPase Inhibitors: Potentiation with Lithium; settings: CHO-M1 cells, IP1 TR-FRET (IP-One), carbachol + lithium; series mostly up to 59.4 µM; activity, negative = IMPase inhibition: at the top concentration;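 further: IP1 builds up when IMPase is blocked and the TR-FRET signal falls; nearly all actives have a fitted effect of over 50% in size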;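 on activity, negative = IMPase inhibition: plate controls were basal vehicle for no effect and high inhibitor control for full effect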
From the text: NIH Chemical Genomics Center [NCGC]
NIH Molecular Libraries Probe Production centers Network [MLPCN]
Assay Submitter (PI): Wei Zheng
Lithium has been widely used for the treatment of bipolar disorder. But lithium has a narrow therapeutic index and it can cause side effects such as thirst, weight gain, tremor, polyuria and memory problems. Although the mechanism for lithium action in treatment of bipolar disorder is still not fully understood, inhibition of inositol monophosphatase (IMPase) and the subsequent depletion of the inositol pool in living cells have been implicated as the primary therapeutic benefit of lithium therapy. Therefore, a selective IMPase inhibitor with reduced side effects might be a good drug candidate to replace lithium for the treatment of bipolar disorder. Several IMPase inhibitors have been discovered previously. However, they are not suitable for therapeutic use because of their poor cell membrane penetrability or oral bioavailability; the development of new cell-permeable IMPase inhibitors is needed.
IMPase catalyzes the hydrolysis of inositol-1-phosphate (IP1) to release free inositol. Binding of an agonist to a Gq coupled GPCR results in the activation of PLC, which hydrolyzes the PIP2 to form inositol-1,4,5-trisphosphate (IP3) and diacyl glycerol (DAG). While DAG activates protein kinase C (PKC), IP3 triggers the elevation of intracellular free Ca2+. The IP3 is very rapidly inactivated by hydrolysis to IP2, IP1 and then inositol by a series of enzymes including IMPase. Free inositols are used for synthesis of PI and thus start another inositol cycle.
To identify new cell-permeable IMPase inhibitors, we developed a cell-based IMPase assay in which the cytosolic IP1 is measured by a time-resolved fluorescence resonance energy transfer (TR-FRET) assay. In this assay, an IP1 specific antibody is used to detect the labeled IP1 tracer. When the cell lysate contains the elevated IP1 due to the inhibition of IMPase, the TR-FRET between the labeled antibody and IP1 tracer is disrupted resulting in a reduction in the total signal. Since the TR-FRET is used, this cell-based assay is a homogenous assay without cell wash and medium change that is suitable for assay miniaturization and HTS. In this particular assay, a small amount of lithium is added to potentiate the response of weak activators.
NCGC Assay Protocol Summary:
A Chinese hamster ovary (CHO) cell line stably expressing the M1 receptor (CHO-M1) was obtained from ATCC and maintained in F-12 Kaighn's media (Invitrogen, Carlsbad, CA) supplemented with 10 % FBS, 100 units/ml penicillin, 100 ug/ml streptomycin and 250 ug/ml geneticin at 37C, 5% CO2 in a humidified atmosphere. Before the assay, aliquots of cells were frozen and stored at -135C. The assay was performed in 1536-well format. Data are reported for both the ratio of the two emission wavelengths, and also for the component 'donor' channel, Em2=620. […] AC50 values were determined from concentration-response data modeled with the standard Hill equation.
(1) Frozen CHO-M1 cells were thaw, washed once with fresh media and resuspended in F12K media containing 10% FBS, 100 units/ml penicillin and 100 ug/ml streptomycin. Cells were plated at 4ul/well (2000 cells) in white, tissue culture treated 1536-well plates, and then cultured at 37C, 5 % CO2 for 16 to 30 hours.
(2) Add 23 nl/well of compound in DMSO solution. The final titration for each compound was between 0.6 nM and 46 uM.
(4) Incubation at 37C, 5 % CO2 for 30 min.
(5) Add 1 ul/well of d2-conjugated IP1 (d2-IP1) and 1 ul/well of Eu+ cryptate conjugated anti-IP1 antibody (Eu+-Ab) prepared in the cell lysis buffer, both from the IP-One kit (Cisbio, MA).
(6) Incubate at room temperature for 10 minutes.
(7) Detect the assay plate (Ex = 320, Em1 =665 and Em2 620) in a ViewLux plate reader.
Potency means the concentration at half of the fitted maximal effect.

Point of comparison: `O=C(NCc1ccccn1)c1cc(Br)ccc1Cl`, “activity, negative = IMPase inhibition” value 5.27%. Against it:
- Cc1cc2oc(=O)cc(-c3ccccc3)c2c(C)c1/C=C/c1ccc(F)cc1 — lower, -7.25%
- Cc1ccc(-c2cccc([C@H]3[C@@H]4C=CC[C@@H](C)[C@@H]4C(=O)N3Cc3ccccc3)c2)cc1 — higher, 10%
- CC(=O)/C(C)=N/O — lower, -3.22%
- Cc1ccc2nc(-c3ccncc3)cc(C(=O)Nc3ccc(OC(F)F)cc3)c2c1 — higher, 16.8%
- Cc1ccc2nc(-c3ccccn3)cc(C(=O)Nc3ccc4c(c3)OCO4)c2c1 — lower, 4.54%
- Cc1ccc(-c2cc(C(=O)NCc3cn(C)nc3C)c3cc(Br)ccc3n2)cc1 — lower, -14.7%
- S=C(NCCCc1cnc[nH]1)NCCCN(Cc1ccc(Cl)c(Cl)c1)c1ccc(Br)cn1 — lower, 2.14%
- C=CC(C1=CC(=O)C=CC1=O)c1ccc(O)cc1 (configuration not stated) — higher, 38.9%
- COc1cccc([C@@H]2Oc3ccc(Br)cc3C(=O)[C@H]2OC(=O)NCc2ccc3c(c2)OCO3)c1 — higher, 9.58%
- CC(=O)[C@H](C(c1ccccc1)N1CCOCC1)N1CCOCC1 (some centres not stated) — lower, -10.4%
- COC(=O)C1=C(C(=O)OC)[C@@H]2N(Cc3ccccc3)c3ccccc3[C@@]23C[C@@H](C(=O)OC)N(S(=O)(=O)c2ccc(C(F)(F)F)cc2)C3=N1 — higher, 9.75%
- CC/C=C\C/C=C\C/C=C\C/C=C\C/C=C\C/C=C\CCC(=O)NC(C)C(=O)O (configuration not stated) — higher, 18%
- COC(=O)C/C=C/[C@@H](C)[C@H](NC(=O)OCC(Cl)(Cl)Cl)c1ccccc1 — lower, 3.99%
- C=C(C(C)=O)C(O)c1ccc([N+](=O)[O-])cc1 (configuration not stated) — higher, 39.2%
- O=C1OCCN1C(=O)[C@H]1[C@H](c2ccc(F)cc2)C(c2ccccc2)=NN1c1ccc(Br)cc1 — lower, 0.301%
- C=C/C1=C/Cc2ccccc2[C@H](C[N+](=O)[O-])C(C(=O)OC)(C(=O)OC)C1 — higher, 17.6%
- C=CC1=C2C=C(C3CC3)N(CC(C)C)C=C2C(=O)C(C)(OC(=O)c2ccco2)C1=O (configuration not stated) — higher, 7.37%
- O=C1OCCN1C(=O)[C@H]1[C@H](c2ccccc2)C(c2ccc(F)cc2)=NN1c1ccccc1 — lower, -13.4%
- COc1ccc(/C=C2\NC(=O)[C@@H]3Cc4ccccc4CN3C2=O)cc1 — higher, 12.7%
- NCCC(=O)c1ccccc1N — lower, -1.61%
- COC(=O)C1=C(C(=O)OC)[C@@H]2N(C)c3ccccc3[C@@]23C[C@@H](C(=O)OC)N(S(=O)(=O)c2cccs2)C3=N1 — higher, 8.96%
- C=CCN1C=C2C(=O)C(C)(OC(=O)CCc3ccccc3)C(=O)C=C2C=C1c1ccc(C#N)cc1 (configuration not stated) — lower, -2.86%
- C=CCN(CC=C)S(=O)(=O)c1ccc(C(=O)Nc2nc3c(s2)CCc2ccccc2-3)cc1 — higher, 6.49%
- CC(C)=CCN1CCC2(CCc3ccccc32)CC1 — lower, -23.8%
- C[C@H]1Cc2c(-c3ccccc3)nc3c(c2CO1)CN(C(=O)C1CC1)CC3 — higher, 11.8%
- Cc1cn(C2OC[C@@H](O)[C@@H]2CO)c(=O)[nH]c1=O (some centres not stated) — higher, 31%
- O=c1c(O)c(Br)ccc2c(Br)c(O)c(O)c(O)c12 — higher, 38.1%
- Cc1cccc([C@H]2[C@@H]3C=CC[C@@H](C)[C@@H]3C(=O)N2Cc2ccccc2)c1 — higher, 6.4%
- COC(=O)N1C(/C=C/C=C/c2ccc(OC)cc2)=Cc2ccccc2C1CC(C)=O (configuration not stated) — higher, 5.89%
- CCCCC/C=C\C/C=C\C/C=C\CCCCC(=O)NCC(=O)O — lower, 4.54%
- CCC(C)[C@@H](N)C(=O)O (some centres not stated) — lower, -2.45%
- C=CCN1c2ccccc2[C@]23C[C@@H](C(=O)OC)N(S(=O)(=O)c4ccc([N+](=O)[O-])cc4)C2=NC(C(=O)OC)=C(C(=O)OC)[C@H]13 — higher, 8.65%
- Cc1cc(C)c(C#N)c(SCC(=O)Nc2ccccc2)n1 — lower, -12.8%
- C[C@H]1Cc2c(-c3ccccc3)nc3c(c2CO1)CN(S(=O)(=O)c1ccc(Cl)c2nonc12)CC3 — higher, 7.59%

In the case of `O=C(NCc1cccs1)c1cc(-c2ccccn2)nc2ccc(Br)cc12`, the Potency is reported as 6.31 µM (active).
With `O=C(Nc1ccncc1)c1cc(-c2ccccn2)nc2ccc(Br)cc12` the Potency was 2.82 µM (active).
In the case of `COc1ccc(CCCOC(Cn2ccnc2)c2ccc(OC)cc2)cc1` (configuration not stated), the Potency is reported as “inactive”.
For `CN(C)[C@@H]1C(=O)C(C(N)=O)=C(O)[C@@]2(O)C(=O)C3=C(O)c4c(O)ccc(Cl)c4[C@@H](O)[C@H]3C[C@@H]12`, the Potency was 3.98 µM (active).
With `C=CCN(CC=C)S(=O)(=O)c1ccc(C(=O)Nc2sc3c(c2C(N)=O)CCCCC3)cc1` the Potency was 10 µM (active).
For `COc1ccc(/C(O)=C2/C(=O)C(=O)N(c3nc(C)c(C)s3)C2c2ccco2)cc1` (configuration not stated), the Potency was 12.6 µM (active).
For `COCc1cc(C)nc(SCC(=O)Nc2cccc(C)c2)c1C#N`, the Potency was 22.4 µM (active).
For `CC(Nc1oc(-c2ccccc2)nc1-c1ccccc1)c1ccccc1` (configuration not stated), the Potency was “inactive”.

Point of comparison: `Cc1ccc(C(=O)c2c(NC(=O)c3ccncc3)sc3c2CCCC3)cc1`, “activity, negative = IMPase inhibition” value 42.5% [at 38.3 µM]. Against it:
- COc1ccccc1C1/C(=C(/O)c2ccc(OC(C)C)cc2)C(=O)C(=O)N1c1cc(C)on1 (configuration not stated) — lower, 6.7% [at 38.3 µM]
- COc1ccc(/C(O)=C2\C(=O)C(=O)N(Cc3ccco3)C2c2ccc(OC)cc2OC)cc1 (configuration not stated) — lower, -20.2% [at 38.3 µM]
- COCc1cc(C)nc(Nc2cc(C)ccc2C)c1C#N — lower, 2.06% [at 38.3 µM]
